Results filed as inconclusive are left out. The source made the active and inactive calls. The call rests on the fitted dose curve; in most records, active means well fitted curve in the direction sought with a large enough effect; inconclusive means small, poorly fitted or top-dose-only effect, or another doubt; inactive means no such curve, though single readings can be large; an effect the other way counts as inactive or inconclusive.
Key:
[1] = qHTS of pediatric cancer cell lines to identify multiple opportunities for drug repurposing: Primary screen for TC32 cells (AID 1347089); conditions: TC32 Ewing sarcoma viability, CellTiter-Glo luminescence, 48 h; series mostly up to 45.8 µM; further: nearly all actives have a fitted effect of over 60% in size
Procedure, shortened: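 A viability screen of TC32 cells was run over 48 h, with primary MIPE doses spanning 0.78 nM–46 µM and NPC doses 0.59 nM–46 µM. ATP luminescence (CellTiter-Glo) served as the read-out.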

[2] = qHTS of pediatric cancer cell lines to identify multiple opportunities for drug repurposing: Primary screen for DAOY cells (AID 1347090); conditions: DAOY medulloblastoma viability, CellTiter-Glo luminescence, 48 h; series mostly up to 46 µM; further: nearly all actives have a fitted effect of over 55% in size
Procedure, shortened: (§1)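 Cell viability, CellTiter-Glo luminescence; 500-1,000 cells/well, 8- or 11-point titration, 48 h compound exposure at 37 degrees C, 5% CO2. Controls: DMSO neutral, bortezomib 2.3 µM final as positive.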

[3] = qHTS of pediatric cancer cell lines to identify multiple opportunities for drug repurposing: Primary screen for SJ-GBM2 cells (AID 1347091); conditions: SJ-GBM2 viability, CellTiter-Glo luminescence, 48 h; series mostly up to 46 µM
Procedure, shortened: as §1

[4] = qHTS of pediatric cancer cell lines to identify multiple opportunities for drug repurposing: Primary screen for A673 cells (AID 1347092); conditions: A673 Ewing sarcoma viability, CellTiter-Glo ATP luminescence, 48 h; series mostly up to 46 µM; further: nearly all actives have a fitted effect of over 45% in size
Procedure, shortened: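 Titration-based qHTS on A673 cells: MIPE compounds spanned 11 points (0.78 nM to 46 µM final), NPC compounds 8 points (0.59 nM to 46 µM final). Viability after 48 h was measured by ATP luminescence.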

[5] = qHTS of pediatric cancer cell lines to identify multiple opportunities for drug repurposing: Primary screen for SK-N-MC cells (AID 1347093); conditions: SK-N-MC viability, CellTiter-Glo luminescence, 48 h; series mostly up to 46 µM
Procedure, shortened: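 Metabolically active cells were quantified by ATP-dependent luminescence (CellTiter-Glo, 15 min at room temperature) following 48 h treatment. Cells had been plated at 500-1,000 per well and settled for 5 h beforehand.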

[6] = qHTS of pediatric cancer cell lines to identify multiple opportunities for drug repurposing: Primary screen for BT-37 cells (AID 1347094); conditions: BT-37 viability, CellTiter-Glo luminescence, 48 h; series mostly up to 57.3 µM
Procedure, shortened: (§2)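 CRCs from 8- or 11-point titrations (lowest final 0.59 nM NPC, 0.78 nM MIPE). Cell viability: CellTiter-Glo after 48 h incubation, 15 min room-temperature development, luminescence imaging.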

[7] = qHTS of pediatric cancer cell lines to identify multiple opportunities for drug repurposing: Primary screen for NB-EBc1 cells (AID 1347095); conditions: NB-EBc1 neuroblastoma viability, CellTiter-Glo luminescence, 48 h; series mostly up to 46 µM
Procedure, shortened: as §2

[8] = qHTS of pediatric cancer cell lines to identify multiple opportunities for drug repurposing: Primary screen for U-2 OS cells (AID 1347096); conditions: U-2 OS viability, CellTiter-Glo luminescence, 48 h; series mostly up to 46 µM; further: nearly all actives have a fitted effect of over 50% in size
Procedure, shortened: (§3)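 Cells (500-1,000/well) rested 5 h, then received compounds for 48 h; metabolically active cells were measured by CellTiter-Glo luminescence. Final concentrations spanned up to 46 µM (MIPE, 11-point) or 0.59 nM-46 µM (NPC, 8-point) in primary screens, 11-point in follow-ups.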

[9] = qHTS of pediatric cancer cell lines to identify multiple opportunities for drug repurposing: Primary screen for Saos-2 cells (AID 1347097); conditions: Saos-2 viability, CellTiter-Glo ATP luminescence, 48 h; series mostly up to 46 µM; further: nearly all actives have a fitted effect of over 40% in size
Procedure, shortened: as §2

[10] = qHTS of pediatric cancer cell lines to identify multiple opportunities for drug repurposing: Primary screen for SK-N-SH cells (AID 1347098); conditions: SK-N-SH viability, CellTiter-Glo luminescence, 48 h; series mostly up to 57 µM; further: nearly all actives have a fitted effect of over 65% in size
Procedure, shortened: as §3

[11] = qHTS of pediatric cancer cell lines to identify multiple opportunities for drug repurposing: Primary screen for NB1643 cells (AID 1347099); conditions: NB1643 neuroblastoma viability, CellTiter-Glo luminescence, 48 h; series mostly up to 46 µM; further: nearly all actives have a fitted effect of over 50% in size
Procedure, shortened: as §2

[12] = qHTS of pediatric cancer cell lines to identify multiple opportunities for drug repurposing: Primary screen for LAN-5 cells (AID 1347100); conditions: LAN-5 neuroblastoma viability, CellTiter-Glo luminescence, 48 h; series mostly up to 46 µM
Procedure, shortened: as §3

[13] = qHTS of pediatric cancer cell lines to identify multiple opportunities for drug repurposing: Primary screen for BT-12 cells (AID 1347101); conditions: BT-12 viability, CellTiter-Glo luminescence, 48 h; series mostly up to 57.3 µM; further: nearly all actives have a fitted effect of over 25% in size
Procedure, shortened: as §3

[14] = qHTS of pediatric cancer cell lines to identify multiple opportunities for drug repurposing: Primary screen for Rh18 cells (AID 1347102); conditions: Rh18 rhabdomyosarcoma viability, CellTiter-Glo luminescence, 48 h; series mostly up to 46 µM; further: nearly all actives have a fitted effect of over 65% in size
Procedure, shortened: as §3

[15] = qHTS of pediatric cancer cell lines to identify multiple opportunities for drug repurposing: Primary screen for OHS-50 cells (AID 1347103); conditions: OHS-50 osteosarcoma viability, CellTiter-Glo luminescence, 48 h; series mostly up to 57.3 µM; further: nearly all actives have a fitted effect of over 40% in size
Procedure, shortened: as §3

[16] = qHTS of pediatric cancer cell lines to identify multiple opportunities for drug repurposing: Primary screen for RD cells (AID 1347104); conditions: RD rhabdomyosarcoma viability, CellTiter-Glo luminescence, 48 h; series mostly up to 46 µM; further: nearly all actives have a fitted effect of over 55% in size
Procedure, shortened: as §2

[17] = qHTS of pediatric cancer cell lines to identify multiple opportunities for drug repurposing: Primary screen for MG 63 (6-TG R) cells (AID 1347105); conditions: MG 63 (6-TG R) viability, CellTiter-Glo, 48 h; series mostly up to 46 µM; further: nearly all actives have a fitted effect of over 50% in size
Procedure, shortened: as §2

[18] = qHTS of pediatric cancer cell lines to identify multiple opportunities for drug repurposing: Primary screen for control Hh wild type fibroblast cells (AID 1347106); conditions: Hh wild-type fibroblast viability, CellTiter-Glo luminescence, 48 h; series mostly up to 46 µM;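 further: a drop in luminescence marks cytotoxicity and a rise apparent proliferation; nearly all actives have a fitted effect of over 55% in size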
Procedure, shortened: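 Viability after 48 h compound treatment at 37C, 500-1,000 cells/well, read as ATP luminescence with CellTiter-Glo. Primary screens used 11-point (MIPE, 0.78 nM-46 µM) or 8-point (NPC, 0.59 nM-46 µM) final concentrations; follow-up screens used 11-point dilutions.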

[19] = qHTS of pediatric cancer cell lines to identify multiple opportunities for drug repurposing: Primary screen for Rh30 cells (AID 1347107); conditions: Rh30 rhabdomyosarcoma viability, CellTiter-Glo luminescence, 48 h; series mostly up to 46 µM; further: nearly all actives have a fitted effect of over 75% in size
Procedure, shortened: as §3

[20] = qHTS of pediatric cancer cell lines to identify multiple opportunities for drug repurposing: Primary screen for Rh41 cells (AID 1347108); conditions: Rh41 rhabdomyosarcoma viability, CellTiter-Glo luminescence, 48 h; series mostly up to 46 µM;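 further: luminescence drop marks cytotoxic hits; nearly all actives have a fitted effect of over 70% in size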
Procedure, shortened: as §2

Measured: Potency

NCC1(CC(=O)O)CCCCC1
inactive: all assays above

C#CCN(C)[C@H](C)Cc1ccccc1
inactive: all assays above

CCN(C(C)=O)c1cccc(-c2ccnc3c(C#N)cnn23)c1
inactive: all assays above

O=[N+]([O-])c1cc([As](=O)(O)O)ccc1O
inactive: all assays above

NP(N)(=O)NC(=O)c1ccc(F)cc1
not listed: [15]
inactive: all other assays above

CC(=O)[C@H]1CC[C@H]2[C@@H]3CC[C@H]4C[C@](C)(O)CC[C@]4(C)[C@H]3CC[C@]12C
inactive: all assays above

CCN(CC)CCOC(=O)C(O)(c1ccccc1)c1ccccc1
inactive: all assays above

CC(C)CC(N(C)C)C1(c2ccc(Cl)cc2)CCC1 (centres undefined)
inactive: all assays above

CN(C)CCc1ccc(O)cc1
not listed: [15]
inactive: all other assays above

C[C@]12CCC(=O)C(O)=C1CC[C@@H]1[C@@H]2CC[C@]2(C)C(=O)CC[C@@H]12
inactive: all assays above

N[C@@H](Cc1ccc(Oc2cc(I)c(O)c(I)c2)c(I)c1)C(=O)O
inactive: all assays above

CC[N+]1(C)CCCC(OC(=O)C(O)(c2ccccc2)c2ccccc2)C1 (centres undefined)
inactive: all assays above

CC(C)NCC(O)c1ccccc1Cl (centres undefined)
inactive: all assays above

NN=C(N)N
inactive: all assays above

CC1NCCOC1c1ccccc1 (centres undefined)
not listed: [15]
inactive: all other assays above

CCC(C(N)=O)N1CCCC1=O (centres undefined)
not listed: [15]
inactive: all other assays above

CC(C)=CC1C(C(=O)OCc2cccc(Oc3ccccc3)c2)C1(C)C (centres undefined)
not listed: [15]
inactive: all other assays above

CC(=O)[C@H]1CC[C@H]2[C@@H]3CC[C@H]4C[C@H](O)CC[C@]4(C)[C@H]3C(=O)C[C@]12C
not listed: [15]
inactive: all other assays above

CC(C)(N)Cc1ccc(Cl)cc1
not listed: [15]
inactive: all other assays above

C=CCN1CC[C@]23c4c5ccc(O)c4O[C@H]2C(=O)CC[C@@]3(O)[C@H]1C5
inactive: all assays above

Nc1ccncc1
not listed: [15]
inactive: all other assays above

CC(C)(C)NCC(O)c1cc(Cl)c(N)c(Cl)c1 (centres undefined)
inactive: all assays above

CC1OC(C)OC(C)O1 (centres undefined)
not listed: [15]
inactive: all other assays above

Cc1cccc(C)c1NC(=O)CN1CCCC1=O
inactive: all assays above

C#CCOC(C(=O)OCCN(C)C)(c1ccccc1)c1ccccc1
inactive: all assays above

NCC(O)c1ccc(O)cc1 (centres undefined)
not listed: [15]
inactive: all other assays above

CCN(CC)CCN1C(=O)CN=C(c2ccccc2F)c2cc(Cl)ccc21
not listed: [15]
inactive: all other assays above
